Measured values taken from PMC12820563, “FoxP3 forms a head-to-head dimer in vivo and stabilizes its multimerization on adjacent microsatellites”.
Over roughly 16,000 sequences, “rpm ratio (pull-down/input)” has its median near 0.5; the highest 2% begin near 5.5. The full list was thinned out, with the highest values kept by preference.

What follows are sequences tested against T1, MBP-FoxP3dN (Mus musculus, UniProt Q99JB6 188-423) (assay: PD-seq (MBP pull-down with sequencing); 20 mM Tris-HCl pH 7.5, 100 mM NaCl, 1.5 mM MgCl2, 0.4 uM protein, 0.1 uM dsDNA library, 30 min, room temperature, amylose pull-down; high values mean tight binding). Conditions: protein: recombinant; tags: His6-MBP; chain copies: 2; dsDNA, one strand shown.
T1 sequence: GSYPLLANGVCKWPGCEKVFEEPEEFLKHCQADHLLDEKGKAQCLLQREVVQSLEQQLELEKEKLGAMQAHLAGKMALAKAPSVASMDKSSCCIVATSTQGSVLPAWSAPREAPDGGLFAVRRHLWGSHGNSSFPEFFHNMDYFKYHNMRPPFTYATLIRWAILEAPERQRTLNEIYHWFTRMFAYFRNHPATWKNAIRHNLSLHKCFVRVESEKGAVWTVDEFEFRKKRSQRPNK
Method in brief: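 Binding is reads-per-million enrichment of pull-down over input, with replicates pooled. It comes from 30 min room-temperature incubation in Tris pH 7.5 buffer with NaCl and MgCl2 of 0.4 µM His6-MBP-tagged, N-terminally truncated mouse FoxP3 or FoxP1 fragment from E. coli with 0.1 µM Klenow-filled degenerate double-stranded DNA library, followed by amylose resin capture, three washes and Illumina sequencing of the released DNA.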

Sequence	binding signal
GATGATTGTTCTCCCAGCTGATGAATTCCCCGCATCGAGTAAACAAATTTTCCTAATCTTTCTGTTCAAGCGCCATCTAC	0.735 RPM ratio (pull-down/input)
GATGATTGTTCTCCCAGCTGATGAATTTGTTAGCTCGAGTAAACAAATTTTCCTAATCTTTCTGTTCAAGCGCCATCTAC	6.55 RPM ratio (pull-down/input)
GATGATTGTTCTCCCAGCTGATGAATTATCCTGCTCGAGTAAACAAATTTTCCTAATCTTTCTGTTCAAGCGCCATCTAC	0.234 RPM ratio (pull-down/input)
GATGATTGTTCTCCCAGCTGATGAATTGGGCCGGTCGAGTAAACAAATTTTCCTAATCTTTCTGTTCAAGCGCCATCTAC	0.372 RPM ratio (pull-down/input)
GATGATTGTTCTCCCAGCTGATGAATTCGCATTTTCGAGTAAACAAATTTTCCTAATCTTTCTGTTCAAGCGCCATCTAC	4.25 RPM ratio (pull-down/input)
GATGATTGTTCTCCCAGCTGATGAATTAGGACATTCGAGTAAACAAATTTTCCTAATCTTTCTGTTCAAGCGCCATCTAC	0.784 RPM ratio (pull-down/input)
GATGATTGTTCTCCCAGCTGATGAATTACGCTGTTCGAGTAAACAAATTTTCCTAATCTTTCTGTTCAAGCGCCATCTAC	1.09 RPM ratio (pull-down/input)
GATGATTGTTCTCCCAGCTGATGAATTCTTTTGGTCGAGTAAACAAATTTTCCTAATCTTTCTGTTCAAGCGCCATCTAC	0.31 RPM ratio (pull-down/input)
GATGATTGTTCTCCCAGCTGATGAATTTATTTACTCGAGTAAACAAATTTTCCTAATCTTTCTGTTCAAGCGCCATCTAC	6.74 RPM ratio (pull-down/input)
GATGATTGTTCTCCCAGCTGATGAATTGCTTCTGTCGAGTAAACAAATTTTCCTAATCTTTCTGTTCAAGCGCCATCTAC	0.468 RPM ratio (pull-down/input)
GATGATTGTTCTCCCAGCTGATGAATTCATTGAATCGAGTAAACAAATTTTCCTAATCTTTCTGTTCAAGCGCCATCTAC	0.267 RPM ratio (pull-down/input)
GATGATTGTTCTCCCAGCTGATGAATTATGTGTATCGAGTAAACAAATTTTCCTAATCTTTCTGTTCAAGCGCCATCTAC	5.73 RPM ratio (pull-down/input)
GATGATTGTTCTCCCAGCTGATGAATTGGGTGTCTCGAGTAAACAAATTTTCCTAATCTTTCTGTTCAAGCGCCATCTAC	1.29 RPM ratio (pull-down/input)
GATGATTGTTCTCCCAGCTGATGAATTTTGGCCTTCGAGTAAACAAATTTTCCTAATCTTTCTGTTCAAGCGCCATCTAC	2.06 RPM ratio (pull-down/input)
GATGATTGTTCTCCCAGCTGATGAATTTTACGCATCGAGTAAACAAATTTTCCTAATCTTTCTGTTCAAGCGCCATCTAC	1.01 RPM ratio (pull-down/input)
GATGATTGTTCTCCCAGCTGATGAATTCAGATGTTCGAGTAAACAAATTTTCCTAATCTTTCTGTTCAAGCGCCATCTAC	1.06 RPM ratio (pull-down/input)
GATGATTGTTCTCCCAGCTGATGAATTCCGAACTTCGAGTAAACAAATTTTCCTAATCTTTCTGTTCAAGCGCCATCTAC	0.253 RPM ratio (pull-down/input)
GATGATTGTTCTCCCAGCTGATGAATTAGCGCATTCGAGTAAACAAATTTTCCTAATCTTTCTGTTCAAGCGCCATCTAC	7.23 RPM ratio (pull-down/input)
GATGATTGTTCTCCCAGCTGATGAATTTGCGTATTCGAGTAAACAAATTTTCCTAATCTTTCTGTTCAAGCGCCATCTAC	4.16 RPM ratio (pull-down/input)
GATGATTGTTCTCCCAGCTGATGAATTATACGAGTCGAGTAAACAAATTTTCCTAATCTTTCTGTTCAAGCGCCATCTAC	0.404 RPM ratio (pull-down/input)

Sequence	binding signal
GATGATTGTTCTCCCAGCTGATGAATTAAAGAATTCGAGTAAACAAATTTTCCTAATCTTTCTGTTCAAGCGCCATCTAC	0.677 RPM ratio (pull-down/input)
GATGATTGTTCTCCCAGCTGATGAATTCTATAGGTCGAGTAAACAAATTTTCCTAATCTTTCTGTTCAAGCGCCATCTAC	0.372 RPM ratio (pull-down/input)
GATGATTGTTCTCCCAGCTGATGAATTATGTAATTCGAGTAAACAAATTTTCCTAATCTTTCTGTTCAAGCGCCATCTAC	3.03 RPM ratio (pull-down/input)
GATGATTGTTCTCCCAGCTGATGAATTAAGACGATCGAGTAAACAAATTTTCCTAATCTTTCTGTTCAAGCGCCATCTAC	0.207 RPM ratio (pull-down/input)
GATGATTGTTCTCCCAGCTGATGAATTTCGGGCCTCGAGTAAACAAATTTTCCTAATCTTTCTGTTCAAGCGCCATCTAC	0.404 RPM ratio (pull-down/input)
GATGATTGTTCTCCCAGCTGATGAATTATTTTAGTCGAGTAAACAAATTTTCCTAATCTTTCTGTTCAAGCGCCATCTAC	0.414 RPM ratio (pull-down/input)
GATGATTGTTCTCCCAGCTGATGAATTAGTAAATTCGAGTAAACAAATTTTCCTAATCTTTCTGTTCAAGCGCCATCTAC	0.68 RPM ratio (pull-down/input)
GATGATTGTTCTCCCAGCTGATGAATTTGTTTGCTCGAGTAAACAAATTTTCCTAATCTTTCTGTTCAAGCGCCATCTAC	7.54 RPM ratio (pull-down/input)
GATGATTGTTCTCCCAGCTGATGAATTTATCGCCTCGAGTAAACAAATTTTCCTAATCTTTCTGTTCAAGCGCCATCTAC	1.07 RPM ratio (pull-down/input)
GATGATTGTTCTCCCAGCTGATGAATTAGGGGTTTCGAGTAAACAAATTTTCCTAATCTTTCTGTTCAAGCGCCATCTAC	0.738 RPM ratio (pull-down/input)
GATGATTGTTCTCCCAGCTGATGAATTTTTGTCATCGAGTAAACAAATTTTCCTAATCTTTCTGTTCAAGCGCCATCTAC	0.666 RPM ratio (pull-down/input)
GATGATTGTTCTCCCAGCTGATGAATTGGCATCTTCGAGTAAACAAATTTTCCTAATCTTTCTGTTCAAGCGCCATCTAC	4.07 RPM ratio (pull-down/input)
GATGATTGTTCTCCCAGCTGATGAATTTTTATTGTCGAGTAAACAAATTTTCCTAATCTTTCTGTTCAAGCGCCATCTAC	0.972 RPM ratio (pull-down/input)
GATGATTGTTCTCCCAGCTGATGAATTCGTTGTGTCGAGTAAACAAATTTTCCTAATCTTTCTGTTCAAGCGCCATCTAC	5.69 RPM ratio (pull-down/input)
GATGATTGTTCTCCCAGCTGATGAATTAGGCATTTCGAGTAAACAAATTTTCCTAATCTTTCTGTTCAAGCGCCATCTAC	6.35 RPM ratio (pull-down/input)
GATGATTGTTCTCCCAGCTGATGAATTTACTTTCTCGAGTAAACAAATTTTCCTAATCTTTCTGTTCAAGCGCCATCTAC	1.32 RPM ratio (pull-down/input)
GATGATTGTTCTCCCAGCTGATGAATTTGATTTATCGAGTAAACAAATTTTCCTAATCTTTCTGTTCAAGCGCCATCTAC	2.99 RPM ratio (pull-down/input)
GATGATTGTTCTCCCAGCTGATGAATTCACTCAATCGAGTAAACAAATTTTCCTAATCTTTCTGTTCAAGCGCCATCTAC	0.294 RPM ratio (pull-down/input)
GATGATTGTTCTCCCAGCTGATGAATTGGTTATGTCGAGTAAACAAATTTTCCTAATCTTTCTGTTCAAGCGCCATCTAC	2.38 RPM ratio (pull-down/input)
GATGATTGTTCTCCCAGCTGATGAATTGTAGCATTCGAGTAAACAAATTTTCCTAATCTTTCTGTTCAAGCGCCATCTAC	5.76 RPM ratio (pull-down/input)
